# The whole screen tested about 5,500 compounds, of which about 2,000 (36%) were called active. Roughly 18% stayed inconclusive and do not appear here. The list shows a part of the results. Values without a mark were called inactive. Rule as the data show it: active = normalized growth mostly below about 0.91 (no sharp cut-off); inconclusive = no clear call, values can overlap the other calls; inactive = mostly above about 0.92.
# Assay: chemical genetic growth profiling, strain panel (AID 1159580);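 also: tested at 20 µM; growth read once vehicle control cultures reached saturation at 30 °C; 1 = growth at the plate median or of vehicle wells; lower values mean less growth of the strain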
# Conditions: growth OD
# [1] = S. cerevisiae deletion strains, locus YAL013W, strain DEP1, stronger effect = lower value
# [2] = S. cerevisiae deletion strains, locus YBR229C, strain ROT2, stronger effect = lower value
# [3] = S. cerevisiae deletion strains, locus YCL061C, strain MRC1, stronger effect = lower value
# [4] = S. cerevisiae deletion strains, locus YDL101C, strain DUN1, stronger effect = lower value
# [5] = S. cerevisiae deletion strains, locus YDR150W, strain NUM1, stronger effect = lower value
# [6] = S. cerevisiae deletion strains, locus YEL061C, strain CIN8, stronger effect = lower value
# [7] = S. cerevisiae deletion strains, locus YGR078C, strain PAC10, stronger effect = lower value
# [8] = S. cerevisiae deletion strains, locus YHR030C, strain SLT2, stronger effect = lower value
# [9] = S. cerevisiae deletion strains, locus YHR087W, strain rtc3, stronger effect = lower value
# [10] = S. cerevisiae deletion strains, locus YJR043C, strain POL32, stronger effect = lower value
# [11] = S. cerevisiae deletion strains, locus YLR039C, strain RIC1, stronger effect = lower value
# [12] = S. cerevisiae deletion strains, locus YLR058C, strain SHM2 (second series), stronger effect = lower value
# [13] = S. cerevisiae deletion strains, locus YLR085C, strain ARP6, stronger effect = lower value
# [14] = S. cerevisiae deletion strains, locus YLR262C, strain YPT6, stronger effect = lower value
# [15] = S. cerevisiae deletion strains, locus YML094W, strain GIM5, stronger effect = lower value
# [16] = S. cerevisiae deletion strains, locus YMR219W, strain ESC1, stronger effect = lower value
# [17] = S. cerevisiae deletion strains, locus YMR263W, strain SAP30, stronger effect = lower value
# [18] = S. cerevisiae deletion strains, locus YNL153C, strain GIM3, stronger effect = lower value
# [19] = S. cerevisiae deletion strains, locus YNL298W, strain CLA4 (second series), stronger effect = lower value
# [20] = S. cerevisiae deletion strains, locus YNL322C, strain KRE1, stronger effect = lower value
# [21] = S. cerevisiae deletion strains, locus YNR030W, strain Alg12, stronger effect = lower value
# [22] = S. cerevisiae deletion strains, locus YPL055C, strain LGE1, stronger effect = lower value
# [23] = S. cerevisiae deletion strains, locus YPL241C, strain CIN2, stronger effect = lower value
# [24] = S. cerevisiae deletion strains, locus YPR135W, strain CTF4, stronger effect = lower value
# [25] = S. cerevisiae deletion strains, locus YJR075W, strain HOC1, stronger effect = lower value
compound,measurement,setting,value
Cc1cc(C)c(Cn2nc(C(C)(C)C)cc2C(=O)Nc2cccc(C(F)(F)F)c2)c(C)c1,normalized growth,[1],0.991
same,normalized growth,[2],1.06
same,normalized growth,[3],0.99
same,normalized growth,[4],0.999
same,normalized growth,[5],1.16
same,normalized growth,[6],0.986
same,normalized growth,[7],0.998
same,normalized growth,[8],1.1
same,normalized growth,[9],0.999
same,normalized growth,[10],0.927
same,normalized growth,[11],1.02
same,normalized growth,[12],1
same,normalized growth,[13],1.01
same,normalized growth,[14],1.02
same,normalized growth,[15],1
same,normalized growth,[16],0.998
same,normalized growth,[17],0.988
same,normalized growth,[18],1
same,normalized growth,[19],1.02
same,normalized growth,[20],0.992
same,normalized growth,[21],0.994
same,normalized growth,"S. cerevisiae deletion strains, locus YOL006C, strain TOP1, stronger effect = lower value",1.06
same,normalized growth,[22],1.05
same,normalized growth,[23],0.995
same,normalized growth,[24],1.07
same,normalized growth,"S. cerevisiae strains, strain wild type, stronger effect = lower value",1
CC(C)(C)c1cc(C(=O)NNC(=O)c2cc(C(F)(F)F)cc(C(F)(F)F)c2)n(Cc2ccc(F)cc2)n1,normalized growth,[1],0.979
same,normalized growth,[2],1.03
same,normalized growth,[3],1.04
same,normalized growth,[4],0.964
same,normalized growth,[5],1.01
same,normalized growth,[6],0.979
same,normalized growth,[7],1.01
same,normalized growth,[8],1
same,normalized growth,[9],0.994
same,normalized growth,[10],0.997
same,normalized growth,[25],1.08
same,normalized growth,[11],1.02
same,normalized growth,[12],1.04
same,normalized growth,[13],0.999
same,normalized growth,[14],1.02
same,normalized growth,[15],0.987
same,normalized growth,[16],1
same,normalized growth,[17],1.02
same,normalized growth,[18],1
same,normalized growth,[19],0.984
same,normalized growth,[20],0.99
same,normalized growth,[21],0.997
same,normalized growth,[22],0.976
same,normalized growth,[23],1.01
same,normalized growth,[24],0.927
CC(C)(C)c1cc(C(=O)Nc2ccc3c(c2)OCO3)n(Cc2ccc(F)cc2)n1,normalized growth,"S. cerevisiae deletion strains, locus YAR019C, strain CDC15, stronger effect = lower value",0.987
same,normalized growth,"S. cerevisiae deletion strains, locus YBL105C, strain PKC1, stronger effect = lower value",0.968
same,normalized growth,"S. cerevisiae deletion strains, locus YBR135W, strain CKS1, stronger effect = lower value",0.979
same,normalized growth,"S. cerevisiae deletion strains, locus YBR136W, strain MEC1, stronger effect = lower value",0.99
same,normalized growth,"S. cerevisiae deletion strains, locus YBR160W, strain CDC28, stronger effect = lower value",0.98
same,normalized growth,"S. cerevisiae deletion strains, locus YDL017W, strain CDC7, stronger effect = lower value",0.989
same,normalized growth,"S. cerevisiae deletion strains, locus YDL028C, strain MPS1, stronger effect = lower value",0.991
same,normalized growth,[4],0.997
same,normalized growth,"S. cerevisiae deletion strains, locus YDL108W, strain KIN28, stronger effect = lower value",0.986
same,normalized growth,"S. cerevisiae deletion strains, locus YDL132W, strain cdc53, stronger effect = lower value",0.972
same,normalized growth,"S. cerevisiae deletion strains, locus YDL214C, strain PRR2, stronger effect = lower value",0.908
same,normalized growth,"S. cerevisiae deletion strains, locus YDR052C, strain DBF4, stronger effect = lower value",0.988
same,normalized growth,"S. cerevisiae deletion strains, locus YDR054C, strain cdc34, stronger effect = lower value",0.993
same,normalized growth,"S. cerevisiae deletion strains, locus YDR226W, strain ADK1, stronger effect = lower value",0.983
same,normalized growth,"S. cerevisiae deletion strains, locus YDR477W, strain SNF1, stronger effect = lower value",0.938
same,normalized growth,"S. cerevisiae deletion strains, locus YER123W, strain YCK3, stronger effect = lower value",0.906
same,normalized growth,"S. cerevisiae deletion strains, locus YER133W, strain GLC7, stronger effect = lower value",0.955
same,normalized growth,"S. cerevisiae deletion strains, locus YFL009W, strain cdc4, stronger effect = lower value",0.994
same,normalized growth,"S. cerevisiae deletion strains, locus YFL029C, strain CAK1, stronger effect = lower value",0.98
same,normalized growth,"S. cerevisiae deletion strains, locus YFR003C, strain YPI1, stronger effect = lower value",0.991
same,normalized growth,"S. cerevisiae deletion strains, locus YFR019W, strain FAB1, stronger effect = lower value",0.938
same,normalized growth,"S. cerevisiae deletion strains, locus YFR028C, strain CDC14, stronger effect = lower value",0.978
same,normalized growth,"S. cerevisiae deletion strains, locus YGR040W, strain KSS1, stronger effect = lower value",0.916
same,normalized growth,"S. cerevisiae deletion strains, locus YGR052W, strain FMP48, stronger effect = lower value",0.997
same,normalized growth,"S. cerevisiae deletion strains, locus YGR092W, strain DBF2, stronger effect = lower value",0.902
same,normalized growth,[8],0.878
same,normalized growth,"S. cerevisiae deletion strains, locus YHR079C, strain IRE1, stronger effect = lower value",0.926
same,normalized growth,"S. cerevisiae deletion strains, locus YHR082C, strain KSP1, stronger effect = lower value",0.984
same,normalized growth,"S. cerevisiae deletion strains, locus YHR205W, strain SCH9, stronger effect = lower value",0.86
same,normalized growth,"S. cerevisiae deletion strains, locus YIL147C, strain SLN1, stronger effect = lower value",0.99
same,normalized growth,"S. cerevisiae deletion strains, locus YJL095W, strain BCK1, stronger effect = lower value",0.877
same,normalized growth,"S. cerevisiae deletion strains, locus YJL128C, strain PBS2, stronger effect = lower value",0.977
same,normalized growth,"S. cerevisiae deletion strains, locus YJL157C, strain FAR1, stronger effect = lower value",0.909
same,normalized growth,"S. cerevisiae deletion strains, locus YJR016C, strain ILV3, stronger effect = lower value",0.981
same,normalized growth,"S. cerevisiae deletion strains, locus YJR066W, strain TOR1 (second series), stronger effect = lower value",0.889
same,normalized growth,"S. cerevisiae deletion strains, locus YJR066W, strain TOR1, stronger effect = lower value",0.999
same,normalized growth,"S. cerevisiae deletion strains, locus YKL048C, strain ELM1, stronger effect = lower value",0.931
same,normalized growth,"S. cerevisiae deletion strains, locus YKL067W, strain YNK1, stronger effect = lower value",0.94
same,normalized growth,"S. cerevisiae deletion strains, locus YKL101W, strain HSL1, stronger effect = lower value",0.891
same,normalized growth,"S. cerevisiae deletion strains, locus YKL193C, strain SDS22, stronger effect = lower value",0.987
same,normalized growth,"S. cerevisiae deletion strains, locus YKL203C, strain TOR2, stronger effect = lower value",0.994
same,normalized growth,"S. cerevisiae deletion strains, locus YLR113W, strain HOG1, stronger effect = lower value",0.858 (active)
same,normalized growth,"S. cerevisiae deletion strains, locus YLR133W, strain CKI1, stronger effect = lower value",0.918
same,normalized growth,"S. cerevisiae deletion strains, locus YLR403W, strain SFP1, stronger effect = lower value",0.906
same,normalized growth,"S. cerevisiae deletion strains, locus YML070W, strain DAK1, stronger effect = lower value",0.895
same,normalized growth,"S. cerevisiae deletion strains, locus YMR001C, strain CDC5, stronger effect = lower value",0.982
same,normalized growth,"S. cerevisiae deletion strains, locus YMR205C, strain PFK2 (second series), stronger effect = lower value",0.926
same,normalized growth,"S. cerevisiae deletion strains, locus YMR277W, strain FCP1, stronger effect = lower value",0.971
same,normalized growth,"S. cerevisiae deletion strains, locus YNL006W, strain LST8, stronger effect = lower value",0.987
same,normalized growth,"S. cerevisiae deletion strains, locus YNL020C, strain ARK1, stronger effect = lower value",0.889
same,normalized growth,"S. cerevisiae deletion strains, locus YNL161W, strain CBK1, stronger effect = lower value",0.969
same,normalized growth,"S. cerevisiae deletion strains, locus YNL183C, strain NPR1, stronger effect = lower value",0.928
same,normalized growth,"S. cerevisiae deletion strains, locus YNL207W, strain RIO2, stronger effect = lower value",0.986
same,normalized growth,"S. cerevisiae deletion strains, locus YNL222W, strain SSU72, stronger effect = lower value",0.983
same,normalized growth,"S. cerevisiae deletion strains, locus YNL307C, strain MCK1 (second series), stronger effect = lower value",0.9
same,normalized growth,"S. cerevisiae deletion strains, locus YOL078W, strain AVO1, stronger effect = lower value",0.981
same,normalized growth,"S. cerevisiae deletion strains, locus YOL136C, strain PFK27, stronger effect = lower value",0.892
same,normalized growth,"S. cerevisiae deletion strains, locus YOR061W, strain CKA2, stronger effect = lower value",0.874
same,normalized growth,"S. cerevisiae deletion strains, locus YOR119C, strain RIO1, stronger effect = lower value",0.992
same,normalized growth,"S. cerevisiae deletion strains, locus YOR231W, strain MKK1, stronger effect = lower value",0.876
same,normalized growth,"S. cerevisiae deletion strains, locus YOR329C, strain SCD5, stronger effect = lower value",0.96
same,normalized growth,"S. cerevisiae deletion strains, locus YPL031C, strain PHO85, stronger effect = lower value",0.934
same,normalized growth,"S. cerevisiae deletion strains, locus YPL153C, strain RAD53, stronger effect = lower value",0.923
same,normalized growth,"S. cerevisiae deletion strains, locus YPL204W, strain HRR25, stronger effect = lower value",0.909
same,normalized growth,"S. cerevisiae deletion strains, locus YPL209C, strain IPL1, stronger effect = lower value",0.968
same,normalized growth,"S. cerevisiae deletion strains, locus YPL256C, strain CLN2, stronger effect = lower value",0.887
same,normalized growth,"S. cerevisiae deletion strains, locus YPR025C, strain CCL1, stronger effect = lower value",0.995
same,normalized growth,"S. cerevisiae deletion strains, locus YPR106W, strain ISR1, stronger effect = lower value",0.964
same,normalized growth,"S. cerevisiae deletion strains, locus YPR111W, strain DBF20, stronger effect = lower value",0.936
same,normalized growth,"S. cerevisiae deletion strains, strain NNK1, stronger effect = lower value",0.974
same,normalized growth,"S. cerevisiae deletion strains, strain TSCII, stronger effect = lower value",0.986
CCN1CCCC1CNC(=O)c1cc(S(N)(=O)=O)ccc1OC (stereo not drawn),normalized growth,[1],0.972
same,normalized growth,"S. cerevisiae deletion strains, locus YAL040C, strain CLN3, stronger effect = lower value",0.955
same,normalized growth,"S. cerevisiae deletion strains, locus YCL061C, strain MRC1 (second series), stronger effect = lower value",0.984
same,normalized growth,"S. cerevisiae deletion strains, locus YDR363W, strain ESC2, stronger effect = lower value",0.962
same,normalized growth,"S. cerevisiae deletion strains, locus YER002W, strain NOP16, stronger effect = lower value",0.969
same,normalized growth,[25],0.973
same,normalized growth,[17],0.98
same,normalized growth,"S. cerevisiae deletion strains, locus YMR307W, strain GAS1, stronger effect = lower value",1.02
same,normalized growth,[18],1.02
same,normalized growth,"S. cerevisiae deletion strains, locus YNL175C, strain NOP13, stronger effect = lower value",0.978
same,normalized growth,"S. cerevisiae deletion strains, locus YNL197C, strain WHI3, stronger effect = lower value",0.977
same,normalized growth,"S. cerevisiae deletion strains, locus YNL224C, strain SQS1, stronger effect = lower value",0.992
same,normalized growth,[20],0.974
same,normalized growth,"S. cerevisiae deletion strains, locus YOR083W, strain WHI5 (second series), stronger effect = lower value",0.963
same,normalized growth,[22],0.993
CC(=O)Nc1ccc(S(=O)(=O)Nc2c(C)n(C)n(-c3ccccc3)c2=O)cc1,normalized growth,[1],0.999
same,normalized growth,[2],0.947
same,normalized growth,[3],1.02
same,normalized growth,[4],1.04
same,normalized growth,[5],1.04
same,normalized growth,[6],0.995
same,normalized growth,[7],1.02
same,normalized growth,[8],1.11
same,normalized growth,[9],0.974
same,normalized growth,[10],1.02
same,normalized growth,[25],0.996
same,normalized growth,"S. cerevisiae deletion strains, locus YKL190W, strain CNB1, stronger effect = lower value",1.01
same,normalized growth,[11],1.02
same,normalized growth,[12],0.995
same,normalized growth,[13],0.999
same,normalized growth,[14],1
same,normalized growth,[15],1.01
same,normalized growth,[16],1.01
same,normalized growth,[17],1.01
same,normalized growth,[18],1.06
same,normalized growth,[19],1
same,normalized growth,[20],1.01
same,normalized growth,[21],1
same,normalized growth,[22],0.974
same,normalized growth,[23],0.987
same,normalized growth,[24],1.07

# Source: PubChem BioAssay AID1159580 (chemical genetic matrix, 2015)
